Results taken from the antibiotic and cytotoxicity screens of Wong et al. (2023).
About 3,300 (8.5%) of roughly 39,000 compounds were called active. Only a selection was taken, and actives are over-represented in it overall.

system: HepG2; assay: cytotoxicity call (relative viability < 0.9); details: 10 µM

| Structure (SMILES) | cytotoxicity call |
| --- | --- |
| C[C@H](CO)N1C[C@H](C)[C@@H](CN(C)C(=O)Nc2ccc(C(F)(F)F)cc2)OCCCC[C@H](C)Oc2ccc(N(C)C)cc2C1=O | inactive |
| O=C1O[C@@H](c2ccccc2)[C@@H](c2ccccc2)N2[C@@H](c3ccc(OCCO)cc3)[C@]3(C(=O)Nc4ccc(C#CC5(O)CCCCCC5)cc43)[C@@H](C(=O)NC[C@H](O)c3ccccc3)[C@H]12 | inactive |
| CCS(=O)(=O)Nc1ccc2c(c1)C(=O)N(C)[C@@H]1CC[C@@H](CC(=O)NCCOC)O[C@@H]1CO2 | inactive |
| C[C@@H]1CCCCO[C@H](CN(C)Cc2ccc3c(c2)OCO3)[C@@H](C)CN([C@H](C)CO)C(=O)c2cc(NS(=O)(=O)c3ccc(Cl)cc3)ccc2O1 | inactive |
| O=C(O[C@@H]1Cc2c(O)cc(O)cc2O[C@@H]1c1cc(O)c(O)c2c(=O)c(O)cc([C@H]3Oc4cc(O)cc(O)c4C[C@H]3O)c-2c1)c1cc(O)c(O)c(O)c1 | active |
| C[C@@H]1CCCCO[C@@H](CN(C)Cc2ccc(Cl)c(Cl)c2)[C@@H](C)CN([C@H](C)CO)C(=O)c2cc(NS(=O)(=O)c3ccccc3)ccc2O1 | active |
| C[C@H](CO)N1C[C@H](C)[C@@H](CN(C)Cc2ccc(Cl)c(Cl)c2)Oc2ccc(NC(=O)Cc3cn(C)c4ccccc34)cc2CC1=O | inactive |
| Cc1ccc(S(=O)(=O)Nc2ccc3c(c2)C(=O)N([C@H](C)CO)C[C@H](C)[C@H](CN(C)Cc2ccc(C(F)(F)F)cc2)O3)cc1 | active |
| C[C@@H]1CCCCO[C@@H](CN(C)C(=O)Nc2ccc3c(c2)OCO3)[C@H](C)CN([C@H](C)CO)C(=O)c2cc(NC(=O)c3ccccc3)ccc2O1 | inactive |
| C[C@@H]1CCCCO[C@H](CN(C)Cc2ccc(C(F)(F)F)cc2)[C@@H](C)CN([C@@H](C)CO)C(=O)c2cc(NC(=O)Nc3ccccc3)ccc2O1 | active |
| C[C@@H]1CN([C@H](C)CO)C(=O)c2cc(C#Cc3cccnc3)cnc2O[C@@H]1CN(C)S(=O)(=O)c1ccccc1F | inactive |
| C[C@H]1CN([C@@H](C)CO)C(=O)c2cc(C#CCN(C)C)cnc2O[C@H]1CN(C)S(=O)(=O)c1ccccc1 | inactive |
| CCCNC(=O)N1C[C@H](O)COC[C@H]2O[C@@H](CC(=O)N3CCN(C)CC3)CC[C@@H]21 | inactive |
| Cc1ccc(S(=O)(=O)N2C[C@@H](O)COC[C@@H]3O[C@@H](CC(=O)N[C@@H]4CCN(Cc5ccccc5)C4)CC[C@H]32)cc1 | inactive |
| COCCN1CCC(N(Cc2ccc(-c3ccc(C(F)(F)F)cc3)cc2)C(=O)Cn2c(SCc3cccc(F)c3F)cc(=O)c3ccccc32)CC1 | active |
| C[C@@H]1CCCCO[C@@H](CN(C)C(=O)Cc2ccccc2)[C@@H](C)CN([C@@H](C)CO)C(=O)c2cc(NC(=O)Nc3ccc4c(c3)OCO4)ccc2O1 | inactive |
| COc1ccc(NC(=O)Nc2ccc3c(c2)C(=O)N([C@H](C)CO)C[C@H](C)[C@H](CN(C)Cc2ccc(-c4ccccc4)cc2)O3)cc1 | active |
| C[C@@H]1CCCCO[C@@H](CN(C)S(=O)(=O)c2ccccc2)[C@@H](C)CN([C@@H](C)CO)C(=O)c2cc(NC(=O)Nc3ccc(F)cc3)ccc2O1 | inactive |
| C[C@H](CO)N1C[C@H](C)[C@@H](CN(C)C(=O)NC2CCCCC2)OCCCC[C@H](C)Oc2ccc(NS(=O)(=O)c3cccs3)cc2C1=O | inactive |
| C[C@H](CO)N1C[C@H](C)[C@@H](CN(C)S(=O)(=O)c2cn(C)cn2)Oc2cc(C#Cc3ccc(F)cc3)ccc2S1(=O)=O | inactive |
| Cn1nc(-c2ccccn2)nc2c(=O)n(C)c(=O)nc1-2 | active |

| Structure (SMILES) | cytotoxicity call |
| --- | --- |
| COc1cccc(CN(C)C[C@@H]2OCc3ccccc3-c3c(n(C)c4ccccc34)C(=O)N([C@@H](C)CO)C[C@@H]2C)c1 | inactive |
| C[C@H]1CCCCO[C@@H](CN(C)Cc2ccc(C(F)(F)F)cc2)[C@@H](C)CN([C@@H](C)CO)C(=O)c2cc(NC(=O)CCC(F)(F)F)ccc2O1 | active |
| C[C@@H]1CN([C@@H](C)CO)C(=O)c2cccc(NC(=O)c3nc4ccccc4s3)c2O[C@@H]1CN(C)Cc1ccc(Oc2ccccc2)cc1 | inactive |
| C[C@@H]1CCCCO[C@H](CN(C)C(=O)Nc2ccc(F)cc2)[C@H](C)CN([C@@H](C)CO)C(=O)c2cc(NC(=O)Nc3cccc4ccccc34)ccc2O1 | inactive |
| C[C@@H]1CN([C@@H](C)CO)C(=O)c2cccc(NC(=O)c3ccc(-c4nccs4)cc3)c2O[C@@H]1CN(C)S(=O)(=O)c1ccc(Cl)cc1 | inactive |
| C[C@@H]1CN([C@H](C)CO)C(=O)c2cccc(NC(=O)c3ccncc3)c2O[C@@H]1CN(C)S(=O)(=O)c1ccccc1 | inactive |
| C[C@@H]1COCCC(=O)N1 | inactive |
| COc1ccc(-n2c(N)cc(=O)[nH]c2=O)cc1 | inactive |
| CCn1cc(-c2ccnc3[nH]c(-c4cccc(CN(C)C)c4)cc23)c(-c2ccc(NC(=O)N(C)C)cc2)n1 | active |
| C[C@@H]1CN([C@@H](C)CO)C(=O)c2cccc(NC(=O)Nc3ccccc3)c2O[C@@H]1CN(C)S(=O)(=O)c1cn(C)cn1 | inactive |
| Clc1ccc2c(c1)[C@H]1C=CC[C@@H]1[C@@H](c1ccccc1)N2 | inactive |
| C[C@@H]1CN([C@H](C)CO)C(=O)c2cc(NC(=O)CCCCCC(=O)Nc3ccccc3N)ccc2O[C@@H]1CN(C)Cc1ccc(C(F)(F)F)cc1 | inactive |
| O=C1c2ccccc2[C@](Cc2ccccc2I)(C(=O)NCC(F)(F)F)[C@H](c2ccc(CO)cc2)N1C1CCCCC1 | inactive |
| Cc1noc(C)c1NC(=O)N(C)C[C@@H]1Oc2ccc(NC(=O)Nc3cccc4ccccc34)cc2C(=O)N([C@H](C)CO)C[C@@H]1C | inactive |
| C[C@@H]1CN([C@H](C)CO)C(=O)Cc2cc(NC(=O)Nc3ccc(C(F)(F)F)cc3)ccc2O[C@@H]1CN(C)Cc1ccncc1 | active |
| Cc1noc(C)c1NC(=O)Nc1ccc2c(c1)C(=O)N([C@@H](C)CO)C[C@H](C)[C@@H](CN(C)Cc1ccc(Cl)c(Cl)c1)OCCCC[C@@H](C)O2 | active |
| C[C@@H]1CN([C@@H](C)CO)C(=O)c2c(c3ccccc3n2C)-c2ccccc2CO[C@@H]1CN(C)C(=O)CCC(F)(F)F | inactive |
| C[C@@H]1CN([C@@H](C)CO)C(=O)c2cc(NC(=O)Nc3cccc4ccccc34)ccc2O[C@@H](C)CCCCO[C@@H]1CN(C)S(=O)(=O)c1ccc(F)cc1 | inactive |
| C[C@H](CO)N1C[C@H](C)[C@@H](CN(C)S(=O)(=O)c2ccccc2)Oc2cc(C#Cc3ccncc3)ccc2S1(=O)=O | active |
| C[C@H](CO)N1C[C@H](C)[C@@H](CN(C)S(=O)(=O)c2cccs2)Oc2ccc(NC(=O)Cc3ccccc3)cc2C1=O | inactive |
| C[C@@H]1CN([C@@H](C)CO)C(=O)c2cc(NC(=O)Nc3ccccc3)ccc2O[C@@H](C)CCCCO[C@H]1CN(C)Cc1ccncc1 | inactive |

| Structure (SMILES) | cytotoxicity call |
| --- | --- |
| Cc1ccc(S(=O)(=O)Nc2ccc3c(c2)C(=O)N([C@@H](C)CO)C[C@H](C)[C@@H](CN(C)C(=O)Nc2cccc4ccccc24)OCCCC[C@H](C)O3)cc1 | inactive |
| C[C@@H]1CCCCO[C@@H](CN(C)Cc2ccc(C(F)(F)F)cc2)[C@H](C)CN([C@@H](C)CO)C(=O)c2cc(NS(=O)(=O)c3ccc(Cl)cc3)ccc2O1 | active |
| COc1cccc(-c2ccc3c(c2)O[C@H](CN(C)C(=O)C2CCOCC2)[C@@H](C)CN([C@@H](C)CO)S3(=O)=O)c1 | inactive |
| CC(C)NC(=O)N(C)C[C@@H]1Oc2cc(C#Cc3cccc(F)c3)ccc2S(=O)(=O)N([C@H](C)CO)C[C@H]1C | inactive |
| O=C1COC[C@@H](c2ccccc2)N1 | inactive |
| Cc1ccccc1N1CCN(S(=O)(=O)C[C@]23CC[C@H](C[C@@H]2NC(=O)[C@@H](N)CCS(C)(=O)=O)C3(C)C)CC1 | inactive |
| C[C@@H]1CN([C@H](C)CO)C(=O)c2cc(NS(=O)(=O)c3ccc(Cl)cc3)ccc2O[C@@H](C)CCCCO[C@H]1CN(C)C(=O)C1CCCCC1 | active |
| COc1cccc(NC(=O)N(C)C[C@H]2Oc3cc(Br)ccc3S(=O)(=O)N([C@H](C)CO)C[C@H]2C)c1 | inactive |
| C[C@H](CO)N1C[C@H](C)[C@@H](CN(C)Cc2cccc(F)c2)OCc2ccccc2-c2c(n(C)c3ccccc23)C1=O | inactive |
| C[C@H](CO)N1C[C@H](C)[C@@H](CN(C)C(=O)Nc2ccc3c(c2)OCO3)Oc2cc(C#Cc3cccnc3)ccc2S1(=O)=O | inactive |
| O=C(N[C@@H]1CC[C@H](CCn2cc(C3(O)CCCC3)nn2)O[C@H]1CO)C1CCOCC1 | inactive |
| O=C1N[C@H](Cc2c[nH]c3ccccc23)COC(=O)[C@@H](Cc2ccc(F)cc2)CCC=CC[C@@H]1CC(=O)N(CCO)Cc1ccccc1 | inactive |
| CNCC(=O)O | inactive |
| C[C@@H]1CN([C@H](C)CO)S(=O)(=O)c2ccc(C#CCN(C)C)cc2O[C@H]1CN(C)C(=O)c1ccccc1F | inactive |
| COc1ccc(S(=O)(=O)N(C)C[C@@H]2OCCCC[C@@H](C)Oc3ccc(NS(=O)(=O)c4ccc(Cl)cc4)cc3C(=O)N([C@H](C)CO)C[C@H]2C)cc1 | active |
| O=c1cn[nH]c(NC2CCCC2)n1 | inactive |
| C[C@H]1CN([C@@H](C)CO)C(=O)Cc2cc(NC(=O)Nc3ccc(C(F)(F)F)cc3)ccc2O[C@@H]1CN(C)C(=O)NC1CCCCC1 | inactive |
| CCS(=O)(=O)Nc1ccc2c(c1)C(=O)N(C)C[C@@H](OC)[C@@H](C)CN(Cc1ccccn1)[C@H](C)CO2 | inactive |
| C[C@H]1CN([C@@H](C)CO)C(=O)c2cc(NS(=O)(=O)c3cccs3)ccc2O[C@H]1CN(C)S(C)(=O)=O | inactive |
| O=C(N[C@@H]1CC=CC[C@H](CC(=O)N(CCO)Cc2ccccc2)C(=O)NCC(c2ccccc2)OC1=O)OCC1c2ccccc2-c2ccccc21 (some centres not stated) | inactive |
